Bioassay records: PubChem, several laboratories
TLR9-MyD88 inh = inhibitors of human TLR9-MyD88 binding | CHO BLA complementation TLR9-MyD88, CCF4 FRET ratio | inhibition, % at 4.98 µM | hit rate 0.21% among 340,000 | Q9NR96+Q99836;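 active = inhibition above the mean over all tested compounds plus 3 SD, cut at about 21% in these data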;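 note: 0% = DMSO only wells and 100% = clavulanate BLA inhibitor control wells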
NOD2-RIPK2 inh = blocks binding of human NOD2 to RIPK2; CHO BLA complementation NOD2-RIPK2, CCF4 ratio; O43353; hit rate 0.38% among 360,000; inhibition, % at 4.98 µM; in the data active = inhibition above about 21%;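 note: 0% = vehicle only and 100% = reference blocker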
ANO1 activ = mouse TMEM16A channel activation, primary screen | HEK293 TMEM16A/YFP-H148Q/I152L, iodide quench fluorescence; active compounds read low | hit rate 0.3% among 340,000 | B-score at 10 µM | Q8BHY3;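 active = fluorescence-ratio B-score plate-corrected deviation score at least 3 library SD below zero, with starting fluorescence score within 5 deviations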;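 note: channel opened by trigger with iodide after compound preincubation; score built on the fluorescence ratio of max minus min over baseline; more negative score means more quench and so TMEM16A activation or potentiation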
Target sequence (Q8BHY3 whole entry, looked up): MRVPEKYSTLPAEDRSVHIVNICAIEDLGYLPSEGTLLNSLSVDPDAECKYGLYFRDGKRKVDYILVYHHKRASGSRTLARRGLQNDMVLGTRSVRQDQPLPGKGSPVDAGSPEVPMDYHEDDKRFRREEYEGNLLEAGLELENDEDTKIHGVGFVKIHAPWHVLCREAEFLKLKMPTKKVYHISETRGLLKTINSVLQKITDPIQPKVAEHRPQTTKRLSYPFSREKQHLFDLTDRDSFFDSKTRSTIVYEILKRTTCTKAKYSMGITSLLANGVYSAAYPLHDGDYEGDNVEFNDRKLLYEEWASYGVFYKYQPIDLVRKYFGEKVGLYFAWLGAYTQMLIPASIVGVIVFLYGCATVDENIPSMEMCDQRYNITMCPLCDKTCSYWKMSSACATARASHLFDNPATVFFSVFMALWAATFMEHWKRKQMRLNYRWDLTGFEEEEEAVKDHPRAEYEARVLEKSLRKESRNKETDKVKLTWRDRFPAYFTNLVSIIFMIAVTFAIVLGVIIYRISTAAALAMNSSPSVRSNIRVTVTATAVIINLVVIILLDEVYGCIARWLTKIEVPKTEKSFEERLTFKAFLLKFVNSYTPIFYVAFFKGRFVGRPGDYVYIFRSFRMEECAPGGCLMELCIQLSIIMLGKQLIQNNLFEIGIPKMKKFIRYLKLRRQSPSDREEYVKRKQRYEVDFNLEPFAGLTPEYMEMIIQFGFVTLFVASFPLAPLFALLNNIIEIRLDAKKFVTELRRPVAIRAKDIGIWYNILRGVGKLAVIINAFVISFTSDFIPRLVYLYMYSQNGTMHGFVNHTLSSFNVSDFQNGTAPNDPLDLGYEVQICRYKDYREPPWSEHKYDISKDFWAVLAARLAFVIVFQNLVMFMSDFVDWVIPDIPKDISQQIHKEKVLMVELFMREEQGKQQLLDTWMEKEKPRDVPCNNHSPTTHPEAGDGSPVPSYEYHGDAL
TLR4 MyD88 comp = TLR4-MyD88 interaction inhibition in cells. inhibition, % at 8.4 µM. hit rate 0.18% among 200,000. O00206+Q99836. HeLa CL3-4 TLR4/MyD88 BLA complementation, FRET ratio; in the data active = inhibition above about 25%;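 note: 0% = vehicle and 100% = reference inhibitor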
GRK2 inh = human GRK2 inhibition via aptamer displacement. hit rate 0.59% among 330,000. inhibition of aptamer binding, % at 10 µM. bead flow cytometry, FAM-aptamer displacement from GRK2. AID 488847;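 active = inhibition of aptamer binding above 40%, roughly 3 SD of noise, on plates passing a quality check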;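 note: median bead fluorescence of bound FAM aptamer so fluorescent compounds give negative values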
ANO1 block = blocks the mouse calcium-activated chloride channel TMEM16A; AID 588511; hit rate 1.2% among 310,000; HEK293 TMEM16A/YFP iodide influx fluorescence, ionomycin; normalized B-score (activity score, 25-100; higher = stronger inhibition) at 10 µM;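 active = ratio plate-corrected score three or more library SD toward inhibition, starting fluorescence score within five deviations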;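 note: score derived from kinetic fluorescence span divided by baseline fluorescence per well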
An asterisk follows results filed as active; i = inactive; · = no result shown. An excerpt weighted towards active compounds, which were near 2.2% of everything screened.

SMILES | TLR9-MyD88 inh | NOD2-RIPK2 inh | ANO1 activ | TLR4 MyD88 comp | GRK2 inh | ANO1 block
CC[C@H](C)/C=C(C)/C=C/C(=O)Cc1cc(O)c(C)c(O)c1C=O | 0.4 | 11.8 | -12.8* | · | 0.0 | i
COC(=O)C[C@H]1C=C[C@H](NC(=O)c2ccccn2)[C@@H](CO)O1 | · | -13.7 | · | · | · | ·
CCCCC(=O)N1CCN(c2nc3ccc(Cl)cc3s2)CC1 | -3.7 | -5.2 | i | · | 0.0 | 25*
OCCC1CN(Cc2ccon2)CCN1Cc1ccc(F)c(F)c1 (stereo unspecified) | 10.9 | 4.5 | i | 8.2 | 1.0 | i
c1ccc(CCc2cccnc2)cc1 | 1.8 | -1.0 | i | · | · | ·
Cc1sc2ncnc(N3CCN(S(=O)(=O)c4ccc(C(C)(C)C)cc4)CC3)c2c1C | -4.2 | -6.5 | i | · | 2.0 | ·
CCc1ccc(OCCOCC(O)CN2CCN(Cc3ccc(Cl)cc3)CC2)cc1 (stereo unspecified) | -7.5 | -0.3 | i | 6.4 | 0.0 | 100*
O=C(N/N=C/c1cc([N+](=O)[O-])ccc1O)c1cc(-c2ccccc2)nc2ccccc12 | -1.7 | -1.3 | i | -9.0 | 8.0 | 25*
Cc1cccc(/C=N/n2c(-c3cc(-c4ccccc4)n[nH]3)n[nH]c2=S)c1 | 2.1 | -5.2 | -6.63* | 4.4 | 3.0 | i
CCn1cc(C(=O)N(C)CC(OC)OC)c(=O)c2cc(S(=O)(=O)N3CCOCC3)ccc21 | 6.8 | -13.7 | i | · | 2.0 | i
COc1ccc(S(=O)(=O)N2CCC(C(=O)NN3CCCCC3)CC2)cc1 | -0.9 | 4.7 | · | · | · | ·
Cc1sc2ncnc(N3CCC(C(=O)NNC(=O)COc4ccc(Br)cc4)CC3)c2c1C | -0.8 | 4.3 | i | · | 3.0 | 100*
CC(Nc1cc(C)cc(C)c1)=[N+](C)CCNS(=O)(=O)c1ccc(Cl)cc1 | -3.2 | -6.4 | i | · | 48.0* | i
O=C(O)C1Nc2c(cccc2C(F)(F)F)C2C=CCC12 (stereo unspecified) | · | · | · | · | 75.0* | i
CC(=O)c1ccc(S(=O)(=O)N(C)CCCC(=O)NCc2ccc3c(c2)OCO3)cc1 | -2.3 | -4.0 | -5.81* | · | · | ·
CNc1cncc(-c2ccc(OCCCN(C)C)nc2)n1 | · | -15.9 | · | · | · | ·
Cc1[nH]c2ccccc2c1C(=O)CSC(=S)N1CCCCC1 | 4.3 | -7.1 | -11.7* | -4.8 | 1.0 | i
C=CCNc1ncnc2c1ncn2[C@H]1CN(CCc2ccccc2)C[C@@H](CO)O1 | · | 1.0 | · | · | · | ·
O=C(NCc1ccco1)c1nn2c(C(F)(F)F)cc(-c3cccs3)nc2c1Br | 11.1 | 7.7 | i | 1.1 | 19.0 | i
CCOC(=O)C1(CCc2ccccc2)CCN(Cc2ccc(OC)cc2)CC1 | -0.1 | -6.3 | i | -11.1 | 0.0 | 25*
N#CC1=C(N)Oc2cc(N)ccc2C1c1ccc(Cl)cc1 (stereo unspecified) | 7.1 | 6.6 | i | · | 0.0 | i
COc1ccccc1OCc1nnc(SCC(=O)c2cc(Cl)ccc2OC)o1 | -5.2 | -7.5 | i | -4.3 | 0.0 | 100*
COc1ccc(S(=O)(=O)NCCSC(C)(C)C)c(Cl)c1Cl | 4.5 | -2.4 | i | -2.2 | 0.0 | 25*
CC(C)C(C)(C#N)NC(=O)CSc1nnc(-c2ccncc2)n1Cc1ccccc1 (stereo unspecified) | 2.9 | 4.4 | i | 13.7 | 0.0 | 25*
O=C(NCc1cc(Cl)cc(Cl)c1)c1csc([C@@H]2C[C@H](O)[C@@H](CO)O2)n1 | · | -5.9 | · | · | · | ·
SMILES | TLR9-MyD88 inh | NOD2-RIPK2 inh | ANO1 activ | TLR4 MyD88 comp | GRK2 inh | ANO1 block
CN(C)S(=O)(=O)c1cccc(COc2cccnc2[N+](=O)[O-])c1 | -3.7 | -3.3 | i | · | 1.0 | i
CSc1ccccc1NC(=O)CSCc1ccc(C)cc1 | 4.7 | -7.4 | -20.1* | -2.1 | 1.0 | i
Cc1ccc(S(=O)(=O)N2CCC[C@H]2C(=O)OCC(=O)c2ccc3c(c2)NC(=O)CO3)cc1 | -3.9 | -3.2 | i | · | 1.0 | 25*
O=C1C2CC=CCC2C(=O)N1c1ccc(NCCc2ccc(O)cc2)c([N+](=O)[O-])c1 (stereo unspecified) | -1.0 | 7.9 | i | -13.8 | 0.0 | 25*
O=C(CSc1ncnc2sc3c(c12)CCCC3)c1ccco1 | -18.2 | 6.6 | i | -4.4 | 7.0 | i
O=C(Cc1ccc(Cl)cc1)Nc1ncc([N+](=O)[O-])s1 | 8.5 | -2.6 | -41.7* | 4.1 | · | ·
Cc1cc(/C=C2\C(=N)N3C(SCc4ccccc4)=NSC3=NC2=O)c(C)n1Cc1ccccc1 | -12.5 | -2.7 | i | -15.1 | 1.0 | i
CC(=O)c1ccc(OCc2cc(C(=O)N3CCC(Oc4ccccc4C)CC3)no2)cc1 | -5.4 | -3.4 | i | · | 0.0 | 100*
CC(OC(=O)Cn1cnc2c1c(=O)n(C)c(=O)n2C)C(=O)N(C)c1ccccc1 (stereo unspecified) | 1.3 | -5.1 | i | · | 1.0 | i
CCOC(=O)c1c(NC(=O)CSc2nnc(-c3c[nH]c4ccccc34)n2C)sc2c1CCCC2 | 7.0 | -3.5 | -21.5* | 4.7 | 2.0 | i
CCc1ccccc1N(CC(=O)NC1CCCCC1)C(=O)CCC(=O)Nc1ccccn1 | -9.6 | -0.4 | -5.75* | · | 0.0 | i
COc1ccc(-n2c(C)ccc2-c2ccccc2)cn1 | -2.8 | 3.6 | -4.82* | · | 1.0 | i
CCN(CC)CC(C)(C)C(=O)/C=C/c1ccc(/C=C/C(=O)C(C)(C)CN(CC)CC)cc1 | 20.7 | 83.8* | i | · | · | ·
CC(C)CCC1(CCO)C(=O)N=C(N)NC1=O (stereo unspecified) | -5.2 | -11.8 | i | · | · | ·
Cc1cc(C)cc(NC(=S)Nc2ccc(Cl)c(Cl)c2)c1 | -1.2 | -3.4 | -9.58* | 8.1 | 2.0 | 100*
Cc1nn(CC(=O)Nc2ccc3c(c2)OCO3)c(C)c1Cl | -21.5 | -9.7 | i | · | 6.0 | i
CCOc1ccc(OCCOCCN2CCOCC2)cc1 | 0.3 | -7.8 | i | 7.0 | 3.0 | i
Cc1cccc(OCCCC(=O)NNC(=O)CCN2CCN(c3ccccc3)CC2)c1 | 3.7 | -10.1 | i | · | 10.0 | i
Cc1cccc(C)c1NC(=S)Nc1ccc(Cl)c(Cl)c1 | -2.0 | 1.0 | i | -15.6 | 0.0 | i
Cc1sc2nc(CN3CCOCC3)nc(Cl)c2c1C | 0.7 | 1.0 | i | 6.9 | 0.0 | i
Cc1cccc(OCc2n(CC(=O)OC3CC(C)CCC3C(C)C)c3ccccc3[n+]2C)c1 (stereo unspecified) | -5.6 | 7.7 | -6.21* | 11.0 | 0.0 | 100*
Cc1ccc(NC(=O)/C=C/c2ccco2)cc1S(=O)(=O)N1CCCCCC1 | 4.2 | -12.2 | i | · | 0.0 | 25*
